Test results taken from article PMC5700166.
Positions count from the first letter of the chain named.

Columns and labels:
Experiment in all cases: protein-binding microarray (PBM); PBM: ~300 nM protein, 6 mM HEPES pH 7.8, 80 mM KCl, 0.5 mM EDTA, 0.5 mM EGTA, 6% glycerol, 35 ng/ul poly-dIdC, 1% milk, 1 h, room temperature; Ap Aiptasia and Nv Nematostella (sea anemones) / Co Capsaspora / Aq Amphimedon (sponge) / Dm Drosophila / Hu human; RHD is the Rel homology domain; high values mean tight binding
Conditions in all cases: dsDNA, one strand shown
GST-Ap-NF-kB RHD = molecular target: T1, GST-Ap-NF-kB RHD (Exaiptasia pallida (Aiptasia), UniProt A0A913YAJ5 2-422)
T1 sequence: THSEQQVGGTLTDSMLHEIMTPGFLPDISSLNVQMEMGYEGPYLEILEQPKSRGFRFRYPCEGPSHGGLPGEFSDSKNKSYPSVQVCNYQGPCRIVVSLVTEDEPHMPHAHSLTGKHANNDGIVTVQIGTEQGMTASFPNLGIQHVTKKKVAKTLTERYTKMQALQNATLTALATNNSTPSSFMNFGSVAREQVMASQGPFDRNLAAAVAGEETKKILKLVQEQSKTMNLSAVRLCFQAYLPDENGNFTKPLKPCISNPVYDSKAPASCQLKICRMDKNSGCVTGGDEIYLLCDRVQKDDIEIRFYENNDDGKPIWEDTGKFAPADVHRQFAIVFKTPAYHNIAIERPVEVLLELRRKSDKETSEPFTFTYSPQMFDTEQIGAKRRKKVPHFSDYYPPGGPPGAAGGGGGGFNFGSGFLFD

[1] = molecular target: T2, GST-Nv-NF-kB (Cys allele) (Nematostella vectensis, UniProt E5G601 2-411)
T2 sequence: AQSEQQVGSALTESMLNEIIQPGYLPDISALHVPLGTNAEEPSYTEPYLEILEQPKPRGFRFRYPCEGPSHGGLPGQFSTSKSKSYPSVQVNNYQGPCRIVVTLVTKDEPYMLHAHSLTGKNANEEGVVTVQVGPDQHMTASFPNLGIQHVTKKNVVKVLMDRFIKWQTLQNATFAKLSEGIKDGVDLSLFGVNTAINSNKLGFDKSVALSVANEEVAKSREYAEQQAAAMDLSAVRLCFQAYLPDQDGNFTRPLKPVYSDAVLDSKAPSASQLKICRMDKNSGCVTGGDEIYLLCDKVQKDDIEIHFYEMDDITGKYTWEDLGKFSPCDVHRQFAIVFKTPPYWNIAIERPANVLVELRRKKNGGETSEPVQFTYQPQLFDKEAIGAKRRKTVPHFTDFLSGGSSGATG

[2] = molecular target: T3, GST-Nv-NF-kB (Ser allele) (Nematostella vectensis, UniProt A7UNT2 2-411)
T3 sequence: T2 sequence with Q21R, C66S, S207N, E215Q, V217A, E225K, A268E, D399E

GST-Co-NF-kB = molecular target: T4, GST-Co-NF-kB (Capsaspora owczarzaki, UniProt F1ARL5 200-546)
T4 sequence: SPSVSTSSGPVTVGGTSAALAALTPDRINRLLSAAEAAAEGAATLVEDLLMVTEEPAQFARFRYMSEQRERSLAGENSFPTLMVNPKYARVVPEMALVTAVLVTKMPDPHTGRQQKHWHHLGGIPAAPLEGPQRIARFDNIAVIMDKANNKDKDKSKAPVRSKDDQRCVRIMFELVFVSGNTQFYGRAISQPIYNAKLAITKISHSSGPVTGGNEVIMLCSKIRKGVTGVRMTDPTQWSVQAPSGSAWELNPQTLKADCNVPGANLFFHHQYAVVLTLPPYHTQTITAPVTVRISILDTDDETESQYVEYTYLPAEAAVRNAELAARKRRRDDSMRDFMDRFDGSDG

GST-Dm-Relish = molecular target: T5, GST-Dm-Relish (Drosophila melanogaster, UniProt Q94527 99-473)
T5 sequence: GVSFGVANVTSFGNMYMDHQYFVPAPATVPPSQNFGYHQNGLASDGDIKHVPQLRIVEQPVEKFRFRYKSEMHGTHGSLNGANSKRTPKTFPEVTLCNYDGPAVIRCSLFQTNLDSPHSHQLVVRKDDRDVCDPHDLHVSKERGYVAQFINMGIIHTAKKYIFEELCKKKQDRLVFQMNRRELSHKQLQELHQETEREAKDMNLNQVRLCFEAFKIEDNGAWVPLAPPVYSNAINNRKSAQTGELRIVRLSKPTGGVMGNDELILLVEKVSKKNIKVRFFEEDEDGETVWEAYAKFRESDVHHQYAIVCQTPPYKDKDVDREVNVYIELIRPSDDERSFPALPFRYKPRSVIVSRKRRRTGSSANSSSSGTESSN

GST-Aq-NF-kB = molecular target: T6, GST-Aq-NF-kB (Amphimedon queenslandica, UniProt A9Y5G7 2-389)
T6 sequence: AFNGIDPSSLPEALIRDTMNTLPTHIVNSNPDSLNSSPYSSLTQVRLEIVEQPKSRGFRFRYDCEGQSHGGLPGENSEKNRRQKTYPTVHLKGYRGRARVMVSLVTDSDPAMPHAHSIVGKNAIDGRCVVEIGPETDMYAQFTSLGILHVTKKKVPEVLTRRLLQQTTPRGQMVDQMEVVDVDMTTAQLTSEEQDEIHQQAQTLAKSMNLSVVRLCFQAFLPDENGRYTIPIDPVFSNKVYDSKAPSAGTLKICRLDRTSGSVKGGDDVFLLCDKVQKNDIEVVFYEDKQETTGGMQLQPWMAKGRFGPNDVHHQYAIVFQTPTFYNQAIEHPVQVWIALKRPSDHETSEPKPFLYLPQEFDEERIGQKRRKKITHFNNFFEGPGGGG

GST-Hu-p50 = GST-Hu-p50 (Homo sapiens, UniProt P19838 7-356)
Sequence of GST-Hu-p50 (P19838 7-356): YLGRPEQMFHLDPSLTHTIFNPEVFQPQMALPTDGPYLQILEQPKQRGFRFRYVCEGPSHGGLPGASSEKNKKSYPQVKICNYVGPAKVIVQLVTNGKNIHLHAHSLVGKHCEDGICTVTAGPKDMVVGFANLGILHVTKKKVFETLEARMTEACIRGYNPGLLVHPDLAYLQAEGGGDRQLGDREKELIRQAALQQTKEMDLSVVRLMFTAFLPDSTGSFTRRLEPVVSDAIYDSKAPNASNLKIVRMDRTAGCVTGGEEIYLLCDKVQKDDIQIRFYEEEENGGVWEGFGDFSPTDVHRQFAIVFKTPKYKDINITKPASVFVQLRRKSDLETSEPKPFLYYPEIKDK

| Sequence | binding signal (GST-Ap-NF-kB RHD) [z-score] | binding signal [1] [z-score] | binding signal [2] [z-score] | binding signal (GST-Co-NF-kB) [z-score] | binding signal (GST-Dm-Relish) [z-score] | binding signal (GST-Aq-NF-kB) [z-score] | binding signal (GST-Hu-p50) [z-score] |
| --- | --- | --- | --- | --- | --- | --- | --- |
| CCGATTAACATCAGGGGGACAACTGATGTTAATCGGGTCTTGATTCGCTTGACGCTGCTG | 5.19 | 5.15 | 4.83 | 6.16 | 3.66 | 4.24 | 4.46 |
| CCGATTAACATCACAAAGTCCCCTGATGTTAATCGGGTCTTGATTCGCTTGACGCTGCTG | 7.77 | 7.32 | 7.65 | 2.97 | 7.95 | 6.4 | 6.44 |
| CCGATTAACATCAGGGGATTATATGATGTTAATCGGGTCTTGATTCGCTTGACGCTGCTG | 7.99 | 9.17 | 9.52 | 4.18 | 6.72 | 7.52 | 6.4 |
| CCGATTAACATCAAGATTCCCCCTGATGTTAATCGGGTCTTGATTCGCTTGACGCTGCTG | 8.66 | 9.42 | 10.6 | 9.18 | 7.1 | 7.31 | 7.32 |
| CCGATTAACATCACACTTTTCCCTGATGTTAATCGGGTCTTGATTCGCTTGACGCTGCTG | 3.17 | 4.45 | 6.11 | 4.46 | 1.59 | 3.57 | 2.84 |
| CCGATTAACATCAGGGGGATACCTGATGTTAATCGGGTCTTGATTCGCTTGACGCTGCTG | 7.92 | 7.48 | 6.28 | 6.16 | 8.18 | 8.7 | 5.56 |
| CCGATTAACATCAAAATTCCCCGTGATGTTAATCGGGTCTTGATTCGCTTGACGCTGCTG | 9.41 | 11.3 | 11.6 | 10.6 | 8.96 | 8.42 | 7.28 |
| CCGATTAACATCAATCCCCACATTGATGTTAATCGGGTCTTGATTCGCTTGACGCTGCTG | 3.58 | 4.03 | 3.93 | 2.61 | 2.63 | 2.58 | 3.86 |
| CCGATTAACATCAGGACAGCCCCTGATGTTAATCGGGTCTTGATTCGCTTGACGCTGCTG | 3.75 | 5.09 | 2.05 | 1.05 | 2.67 | 6.62 | 4.14 |
| CCGATTAACATCAGGGGGTATAATGATGTTAATCGGGTCTTGATTCGCTTGACGCTGCTG | 5.4 | 3.26 | 4.36 | 5.2 | 3.02 | 3.48 | 4.16 |
| CCGATTAACATCAGGGGAATATATGATGTTAATCGGGTCTTGATTCGCTTGACGCTGCTG | 7.96 | 9.67 | 9 | 7.8 | 5.02 | 7.45 | 6.01 |
| CCGATTAACATCAGGGAGATCCCTGATGTTAATCGGGTCTTGATTCGCTTGACGCTGCTG | 7.41 | 8.14 | 4.37 | 1.54 | 7.36 | 8.85 | 4.68 |
| CCGATTAACATCAAAACTCCCCATGATGTTAATCGGGTCTTGATTCGCTTGACGCTGCTG | 7.13 | 6.03 | 6.69 | 5.85 | 5.96 | 5.83 | 5.36 |
| CCGATTAACATCAAAGACCCCCCTGATGTTAATCGGGTCTTGATTCGCTTGACGCTGCTG | 6.11 | 4.15 | 4.24 | 3.36 | 7.07 | 5.33 | 4.3 |
| CCGATTAACATCAGGATTACCCCTGATGTTAATCGGGTCTTGATTCGCTTGACGCTGCTG | 4.61 | 4.15 | 3.63 | 3.97 | 4.19 | 5.53 | 3.75 |
| CCGATTAACATCAAAATTACCCATGATGTTAATCGGGTCTTGATTCGCTTGACGCTGCTG | 2.8 | 4.69 | 4.25 | 2.84 | 4.11 | 4.84 | 4.15 |
| CCGATTAACATCACGGGGATTTCTGATGTTAATCGGGTCTTGATTCGCTTGACGCTGCTG | 9.25 | 9.87 | 10.8 | 5.27 | 9.88 | 7.52 | 7.58 |
| CCGATTAACATCACTAGTCCCCCTGATGTTAATCGGGTCTTGATTCGCTTGACGCTGCTG | 4.7 | 3.39 | 3.45 | 3.98 | 2.58 | 3.81 | 3.46 |
| CCGATTAACATCAGGGGGGAATATGATGTTAATCGGGTCTTGATTCGCTTGACGCTGCTG | 7.1 | 6.54 | 7.41 | 10.2 | 5.21 | 6.44 | 6.79 |
| CCGATTAACATCAGGTATCCCCATGATGTTAATCGGGTCTTGATTCGCTTGACGCTGCTG | 5.17 | 3.31 | 4.07 | 3.11 | 5 | 3 | 3 |
| CCGATTAACATCACGGGATCCCCTGATGTTAATCGGGTCTTGATTCGCTTGACGCTGCTG | 7.35 | 4.81 | 6.31 | 3.23 | 9.23 | 5.41 | 4.53 |
| CCGATTAACATCAAAATTCCCCCTGATGTTAATCGGGTCTTGATTCGCTTGACGCTGCTG | 10.1 | 11.6 | 13.3 | 11.3 | 9.16 | 9.32 | 8.09 |
| CCGATTAACATCACGGGTTTTCCTGATGTTAATCGGGTCTTGATTCGCTTGACGCTGCTG | 2.91 | 2.73 | 1.9 | 1.18 | 4.43 | 4.99 | 2.29 |
| CCGATTAACATCAAAAGAGTCCCTGATGTTAATCGGGTCTTGATTCGCTTGACGCTGCTG | 5.39 | 5.99 | 5.71 | 1.5 | 5.32 | 5.91 | 4.6 |
